± gives the standard deviation.
test system: MILI (PIWIL2) piRISC loaded with L1MC piRNA (26 nt); assay: pre-steady-state target cleavage rate (min^-1); guide: L1MC piRNA 5'p-UAACUAAAUACUAUGCAAGCUGUAGG; MIWI and MILI are mouse PIWI proteins and EfPiwi is from a freshwater sponge; tags in brackets are library labels; higher = faster piRNA-guided slicing of the target; settings: auxiliary factor: 500 nM mouse GTSF1
Protocol: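 Cleave-'n-Seq: a library of target RNAs (target site embedded in constant flanks, ACAGCATTCCGCGTTAGTGATATCCG... 5' flank; DNA-blocked outside the site) at 0.1 nM was incubated with 1 nM active mouse MILI or MIWI piRISC (synthetic 5'-monophosphorylated piRNA guide) with or without 500 nM mouse GTSF1 at 33 °C for 1 min to 16 h. Uncleaved targets were sequenced and normalised to non-target controls, and the pooled three trials were fitted to a burst-and-steady-state model to give the pre-steady-state cleavage rate (min^-1; k3 is constrained to at most 1e-4). Sequence is the target site only; target names encode pairing extent (gX:gY) and contiguous / 1-mismatch / 2-mismatch / bulge geometry. Fits with R² ≤ 0 are excluded.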

Sequence | pre-steady-state target cleavage rate
UCCUGGUACAGCUUGCAAAGUAUUAAGUUA | 0.0919 ± 0.018
UCCUCCAACAGCAUGCAUAGUAUUUAGUUA | 0.282 ± 0.016
UCCUGGAUGAGCUUGGAUACUAUUUAGUUA | 0.00767 ± 0.0035
UCCUGGAUGUCGGUGCAUAGUAUUUAGUUA | 0.0897 ± 0.011
UCCUCCUACAGCUUGUAUAGUAUUUAGUUA | 0.305 ± 0.018
UCCUGGAUGUCGAAGCAUAGUAUCUUAGUUA | 0.0223 ± 0.0048
UCCUGCUACAGCGUGCAUAGUAUUUAGUUA | 0.296 ± 0.02
UCCUGGAACAGCUUGCAUAGUAUUUAGUUU [g2:g23:cont:t1U] | 0.278 ± 0.02
UCCUGGUACAGCUUGCAAAGUAAUUAGUUA | 0.207 ± 0.03
UCCUGGAUGUCCUUGCAUAGUAUUUAGCUUA | 0.0698 ± 0.014
UCCUGGAUCAGCUUGCAUAGUAUUUACGUUA | 0.243 ± 0.027
UCCUGGAUGUCCUUGCAUAGUAUUUAGUAUA | 0.191 ± 0.03
UCCUCCUACAGCUUGGUAAGUAUUUAGUUA | 0.185 ± 0.017
UCCUGGAUCAGCUAGCAUACUAUUUAGUUA | 0.0859 ± 0.012
UCCUGCUACAGCUUGCAUAGAAUUUAGUAA | 0.237 ± 0.062
UCCUGGAACAGCUAGCAUAGUAAUUAGUUA | 0.155 ± 0.018
UCCUGGAUCAGCUUGCAUAUAUUUAGUUA | 0.0263 ± 0.0067
UCCUGCUACAGCUUGCAUAGUAUUUAGUGUA | 0.244 ± 0.048
UCCUGGAACAGCUUGGAUUGUAUUUAGUUA | 0.0767 ± 0.011
UCCUGGUUGUGCUUGCAUAGUAUUUAGUUA | 0.168 ± 0.018
UCCUGGAUGAGCUUGCAAUGUAUUUAGUAA | 0.0194 ± 0.0045
UCCUGGAUCAGCAUGCUUAGUAUUUAGUUA | 0.189 ± 0.019

same assay, conditions: auxiliary factor: none (no GTSF1)

Sequence | pre-steady-state target cleavage rate
UCCUGGUACAGCUUGCAAAGUAUUAAGUUA | 0.00406 ± 0.0027
UCCUCCAACAGCAUGCAUAGUAUUUAGUUA | 0.0108 ± 0.0025
UCCUGGAUGUCGGUGCAUAGUAUUUAGUUA | 0.00862 ± 0.0023
UCCUCCUACAGCUUGUAUAGUAUUUAGUUA | 0.00822 ± 0.0025
UCCUGGAUGUCGAAGCAUAGUAUCUUAGUUA | 0.00455 ± 0.0025
UCCUGCUACAGCGUGCAUAGUAUUUAGUUA | 0.00602 ± 0.0024
UCCUGGAACAGCUUGCAUAGUAUUUAGUUU [g2:g23:cont:t1U] | 0.0155 ± 0.0044
UCCUGGAUGUCGAACGUUAGUAUAUUGUUA | < 0.0001
UCCUGGUACAGCUUGCAAAGUAAUUAGUUA | 0.00414 ± 0.0027
UCCUGGAUCAGCUUGCAUAGUAUUUACGUUA | 0.00431 ± 0.0028
UCCUGGAUGUCCUUGCAUAGUAUUUAGUAUA | 0.00617 ± 0.0026
UCCUCCUACAGCUUGGUAAGUAUUUAGUUA | 0.00498 ± 0.0018
UCCUGGAUCAGCUAGCAUACUAUUUAGUUA | 0.00444 ± 0.0019
UCCUGGAACAGCUAGCAUAGUAAUUAGUUA | 0.00801 ± 0.0026
UCCUGGAACAGCUUGGAUUGUAUUUAGUUA | 0.00295 ± 0.0026
UCCUGGUUGUGCUUGCAUAGUAUUUAGUUA | 0.0141 ± 0.004
UCCUGGAUGAGCUUGCAAUGUAUUUAGUAA | 0.00717 ± 0.0024
UCCUGGAUCAGCAUGCUUAGUAUUUAGUUA | 0.00777 ± 0.0024
